This passage reports inhibition results from ChEMBL document CHEMBL1961873, “Compounds: GSK PKIS; Assays: Nanosyn kinase panel” (2012).

For assay [1], the target named is Tyrosine-protein kinase CSK (Homo sapiens) (UniProt P41240). The following applies: at 1 µM.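 Note: each value is an averaged inhibition reading.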
In assay [2] the target is T1, Discoidin domain-containing receptor 2 (Homo sapiens) (UniProt Q16832).
T1 sequence (whole entry): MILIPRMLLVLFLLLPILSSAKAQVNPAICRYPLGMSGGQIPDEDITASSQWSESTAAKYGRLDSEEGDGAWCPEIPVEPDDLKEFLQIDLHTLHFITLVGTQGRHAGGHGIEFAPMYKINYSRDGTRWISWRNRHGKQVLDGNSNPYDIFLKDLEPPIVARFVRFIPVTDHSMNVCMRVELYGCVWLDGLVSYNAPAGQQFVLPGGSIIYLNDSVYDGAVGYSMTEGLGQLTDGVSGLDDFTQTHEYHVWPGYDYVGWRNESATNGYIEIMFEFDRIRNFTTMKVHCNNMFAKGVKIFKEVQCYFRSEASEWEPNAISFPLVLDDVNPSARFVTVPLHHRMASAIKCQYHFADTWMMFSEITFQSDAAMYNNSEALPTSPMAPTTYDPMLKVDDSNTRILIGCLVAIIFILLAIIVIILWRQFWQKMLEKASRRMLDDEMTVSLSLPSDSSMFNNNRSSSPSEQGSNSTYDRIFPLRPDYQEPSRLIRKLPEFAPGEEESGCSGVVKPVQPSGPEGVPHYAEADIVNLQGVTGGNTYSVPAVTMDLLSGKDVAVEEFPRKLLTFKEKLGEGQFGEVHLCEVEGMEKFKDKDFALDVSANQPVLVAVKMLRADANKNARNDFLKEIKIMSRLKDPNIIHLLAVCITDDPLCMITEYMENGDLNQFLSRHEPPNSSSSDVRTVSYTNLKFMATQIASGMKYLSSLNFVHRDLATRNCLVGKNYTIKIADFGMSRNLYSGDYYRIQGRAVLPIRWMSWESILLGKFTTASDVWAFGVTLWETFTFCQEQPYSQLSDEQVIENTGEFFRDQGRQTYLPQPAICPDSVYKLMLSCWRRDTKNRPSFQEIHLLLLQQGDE
To be noted: at 0.1 µM.

Assay [3] addresses T1, Discoidin domain-containing receptor 2 (Homo sapiens). The following applies: at 1 µM.
Assay [4] addresses Epidermal growth factor receptor (Homo sapiens) (UniProt P00533). The following applies: at 0.1 µM.
Assay [5] shares this target. To be noted: at 1 µM.
The test system of assay [6] is Epidermal growth factor receptor (Homo sapiens), P00533 [L858R]. To be noted: at 0.1 µM.
For assay [7] the test system is unchanged. To be noted: at 1 µM.
Assay [8] deals with Epidermal growth factor receptor (Homo sapiens), P00533 [L861Q]. To be noted: at 0.1 µM.
Assay [9] shares this test system. The following applies: at 1 µM.
Assay [10] relates to Epidermal growth factor receptor (Homo sapiens), P00533 [T790M]. To be noted: at 0.1 µM.
Epidermal growth factor receptor (Homo sapiens), P00533 [T790M], sequence (P00533 whole entry T790M): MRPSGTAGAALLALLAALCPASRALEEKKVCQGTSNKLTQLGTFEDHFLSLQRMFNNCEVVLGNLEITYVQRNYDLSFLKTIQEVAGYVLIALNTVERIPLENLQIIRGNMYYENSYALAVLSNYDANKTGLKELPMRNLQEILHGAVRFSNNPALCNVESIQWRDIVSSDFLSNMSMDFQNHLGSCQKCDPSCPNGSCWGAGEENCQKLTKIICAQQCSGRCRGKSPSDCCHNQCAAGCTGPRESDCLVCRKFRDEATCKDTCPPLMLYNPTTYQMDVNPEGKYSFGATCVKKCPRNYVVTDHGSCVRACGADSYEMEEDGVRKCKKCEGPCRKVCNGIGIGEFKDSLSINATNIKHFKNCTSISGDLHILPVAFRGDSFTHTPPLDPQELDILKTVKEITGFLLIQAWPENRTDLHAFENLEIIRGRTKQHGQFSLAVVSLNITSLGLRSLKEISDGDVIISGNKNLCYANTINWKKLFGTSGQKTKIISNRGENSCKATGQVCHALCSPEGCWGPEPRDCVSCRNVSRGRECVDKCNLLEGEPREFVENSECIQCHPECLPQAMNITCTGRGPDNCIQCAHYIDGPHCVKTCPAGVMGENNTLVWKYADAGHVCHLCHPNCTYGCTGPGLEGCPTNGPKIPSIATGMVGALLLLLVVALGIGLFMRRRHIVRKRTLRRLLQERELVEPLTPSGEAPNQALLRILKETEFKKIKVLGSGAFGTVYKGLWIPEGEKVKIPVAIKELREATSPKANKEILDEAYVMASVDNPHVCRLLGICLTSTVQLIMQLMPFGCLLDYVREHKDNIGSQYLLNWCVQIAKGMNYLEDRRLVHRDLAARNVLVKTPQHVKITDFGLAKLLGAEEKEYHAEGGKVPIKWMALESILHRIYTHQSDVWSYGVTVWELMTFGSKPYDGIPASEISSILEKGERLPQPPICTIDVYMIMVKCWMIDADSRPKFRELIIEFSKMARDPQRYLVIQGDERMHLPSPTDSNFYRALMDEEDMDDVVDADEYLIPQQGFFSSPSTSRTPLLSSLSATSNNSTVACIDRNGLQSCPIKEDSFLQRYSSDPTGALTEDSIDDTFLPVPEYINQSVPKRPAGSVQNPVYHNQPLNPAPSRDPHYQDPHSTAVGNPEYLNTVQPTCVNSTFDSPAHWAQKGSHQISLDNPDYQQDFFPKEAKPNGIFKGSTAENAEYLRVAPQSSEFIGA
Assay [11] shares this test system. To be noted: at 1 µM.
The test system of assay [12] is Epidermal growth factor receptor (Homo sapiens), P00533 [L858R,T790M]. To be noted: at 0.1 µM.
Epidermal growth factor receptor (Homo sapiens), P00533 [L858R,T790M], sequence (P00533 whole entry T790M/L858R, looked up): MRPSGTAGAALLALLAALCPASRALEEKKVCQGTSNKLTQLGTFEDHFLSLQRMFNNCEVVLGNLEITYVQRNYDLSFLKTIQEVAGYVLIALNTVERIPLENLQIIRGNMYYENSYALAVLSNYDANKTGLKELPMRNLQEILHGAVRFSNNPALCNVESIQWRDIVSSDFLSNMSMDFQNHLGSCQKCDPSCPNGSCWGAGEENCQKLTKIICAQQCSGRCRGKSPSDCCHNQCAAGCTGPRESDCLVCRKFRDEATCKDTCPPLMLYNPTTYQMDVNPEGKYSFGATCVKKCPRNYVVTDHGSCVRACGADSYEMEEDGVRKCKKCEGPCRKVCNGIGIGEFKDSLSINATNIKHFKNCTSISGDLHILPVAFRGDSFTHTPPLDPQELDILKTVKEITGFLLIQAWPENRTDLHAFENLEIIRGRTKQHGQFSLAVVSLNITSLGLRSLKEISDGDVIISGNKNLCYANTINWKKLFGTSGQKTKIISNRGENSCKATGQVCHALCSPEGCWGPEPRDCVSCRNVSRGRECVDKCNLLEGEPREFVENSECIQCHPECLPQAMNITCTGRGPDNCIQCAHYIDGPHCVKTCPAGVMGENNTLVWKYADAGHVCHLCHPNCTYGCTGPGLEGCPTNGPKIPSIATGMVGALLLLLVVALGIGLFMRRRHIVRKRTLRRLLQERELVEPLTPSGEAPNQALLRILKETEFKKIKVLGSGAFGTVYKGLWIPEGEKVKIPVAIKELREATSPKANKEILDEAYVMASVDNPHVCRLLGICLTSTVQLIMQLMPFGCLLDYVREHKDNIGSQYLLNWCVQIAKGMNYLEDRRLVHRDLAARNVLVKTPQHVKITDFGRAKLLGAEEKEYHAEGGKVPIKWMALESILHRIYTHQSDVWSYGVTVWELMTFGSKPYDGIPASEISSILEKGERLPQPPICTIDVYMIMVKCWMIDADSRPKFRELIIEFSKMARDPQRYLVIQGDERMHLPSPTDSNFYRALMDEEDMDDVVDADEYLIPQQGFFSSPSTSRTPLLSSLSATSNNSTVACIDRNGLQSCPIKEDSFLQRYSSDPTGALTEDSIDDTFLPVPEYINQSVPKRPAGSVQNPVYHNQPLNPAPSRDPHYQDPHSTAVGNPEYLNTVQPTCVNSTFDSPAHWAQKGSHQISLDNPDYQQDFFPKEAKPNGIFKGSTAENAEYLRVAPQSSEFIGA
Assay [13] shares this test system. To be noted: at 1 µM.
The target of assay [14] is Ephrin type-A receptor 2 (Homo sapiens) (UniProt P29317). The following applies: at 0.1 µM.
Ephrin type-A receptor 2 (Homo sapiens), sequence (P29317 whole entry): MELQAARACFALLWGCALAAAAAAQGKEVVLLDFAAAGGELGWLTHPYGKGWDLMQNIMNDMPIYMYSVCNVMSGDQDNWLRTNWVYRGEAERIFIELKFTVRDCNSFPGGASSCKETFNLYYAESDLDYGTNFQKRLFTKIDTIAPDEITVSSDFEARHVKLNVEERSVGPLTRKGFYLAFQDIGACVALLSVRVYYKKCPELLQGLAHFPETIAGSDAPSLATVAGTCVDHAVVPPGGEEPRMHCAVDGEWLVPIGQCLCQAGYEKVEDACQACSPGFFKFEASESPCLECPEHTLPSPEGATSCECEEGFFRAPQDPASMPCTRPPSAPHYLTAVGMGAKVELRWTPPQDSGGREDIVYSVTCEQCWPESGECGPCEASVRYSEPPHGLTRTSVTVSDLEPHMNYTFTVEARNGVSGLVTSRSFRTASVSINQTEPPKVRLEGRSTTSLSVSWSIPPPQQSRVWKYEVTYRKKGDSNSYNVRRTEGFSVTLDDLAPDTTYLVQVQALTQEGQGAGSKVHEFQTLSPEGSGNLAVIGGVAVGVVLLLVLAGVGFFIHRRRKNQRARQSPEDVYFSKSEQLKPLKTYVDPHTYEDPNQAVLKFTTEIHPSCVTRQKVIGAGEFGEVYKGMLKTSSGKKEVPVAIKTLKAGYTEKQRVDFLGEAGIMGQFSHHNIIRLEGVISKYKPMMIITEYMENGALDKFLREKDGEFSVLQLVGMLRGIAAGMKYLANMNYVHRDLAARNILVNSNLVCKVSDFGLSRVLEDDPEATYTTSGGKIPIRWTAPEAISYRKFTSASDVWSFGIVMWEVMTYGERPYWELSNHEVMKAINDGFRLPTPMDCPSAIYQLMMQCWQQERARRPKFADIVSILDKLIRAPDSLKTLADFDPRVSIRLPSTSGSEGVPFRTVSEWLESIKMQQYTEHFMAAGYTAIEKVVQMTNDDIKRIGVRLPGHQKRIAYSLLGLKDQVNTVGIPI
The target is the same in assay [15]. To be noted: at 1 µM.
Assay [16] deals with T2, Ephrin type-A receptor 3 (Homo sapiens) (UniProt P29320).
T2 sequence (whole entry): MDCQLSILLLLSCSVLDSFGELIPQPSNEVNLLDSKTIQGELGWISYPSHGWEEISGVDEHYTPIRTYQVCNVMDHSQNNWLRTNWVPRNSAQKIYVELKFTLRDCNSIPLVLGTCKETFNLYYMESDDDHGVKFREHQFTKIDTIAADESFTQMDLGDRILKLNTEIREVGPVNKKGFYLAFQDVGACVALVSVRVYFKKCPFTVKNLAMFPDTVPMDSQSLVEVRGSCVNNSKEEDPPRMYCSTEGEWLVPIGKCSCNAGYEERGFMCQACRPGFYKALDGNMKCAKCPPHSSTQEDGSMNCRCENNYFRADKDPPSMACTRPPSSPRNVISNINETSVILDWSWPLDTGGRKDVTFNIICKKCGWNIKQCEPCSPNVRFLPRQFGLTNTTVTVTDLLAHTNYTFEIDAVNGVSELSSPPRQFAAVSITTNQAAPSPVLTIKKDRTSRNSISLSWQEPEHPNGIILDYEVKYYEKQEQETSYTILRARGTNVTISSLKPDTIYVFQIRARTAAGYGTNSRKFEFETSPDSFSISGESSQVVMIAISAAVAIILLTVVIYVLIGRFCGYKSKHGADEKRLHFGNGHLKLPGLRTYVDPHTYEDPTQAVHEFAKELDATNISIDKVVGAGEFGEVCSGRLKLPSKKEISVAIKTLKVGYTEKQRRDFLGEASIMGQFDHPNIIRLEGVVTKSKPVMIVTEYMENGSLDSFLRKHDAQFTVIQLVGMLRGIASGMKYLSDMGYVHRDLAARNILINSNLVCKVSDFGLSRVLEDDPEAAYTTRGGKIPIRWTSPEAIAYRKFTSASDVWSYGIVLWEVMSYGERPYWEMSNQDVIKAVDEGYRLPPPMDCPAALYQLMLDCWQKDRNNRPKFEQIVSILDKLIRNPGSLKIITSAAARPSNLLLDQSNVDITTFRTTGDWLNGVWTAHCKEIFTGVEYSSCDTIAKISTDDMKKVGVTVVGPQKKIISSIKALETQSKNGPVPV
The following applies: at 0.1 µM.

Assay [17] has as its target T2, Ephrin type-A receptor 3 (Homo sapiens). To be noted: at 1 µM.
Assay [18] addresses Ephrin type-A receptor 4 (Homo sapiens) (UniProt P54764). The following applies: at 0.1 µM.
The target is the same in assay [19]. The following applies: at 1 µM.
The target in assay [20] is T3, Ephrin type-B receptor 2 (Homo sapiens) (UniProt P29323).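 Note: reported as mean inhibition of EPHB2, from the GSK PKIS dataset.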
T3 sequence (whole entry): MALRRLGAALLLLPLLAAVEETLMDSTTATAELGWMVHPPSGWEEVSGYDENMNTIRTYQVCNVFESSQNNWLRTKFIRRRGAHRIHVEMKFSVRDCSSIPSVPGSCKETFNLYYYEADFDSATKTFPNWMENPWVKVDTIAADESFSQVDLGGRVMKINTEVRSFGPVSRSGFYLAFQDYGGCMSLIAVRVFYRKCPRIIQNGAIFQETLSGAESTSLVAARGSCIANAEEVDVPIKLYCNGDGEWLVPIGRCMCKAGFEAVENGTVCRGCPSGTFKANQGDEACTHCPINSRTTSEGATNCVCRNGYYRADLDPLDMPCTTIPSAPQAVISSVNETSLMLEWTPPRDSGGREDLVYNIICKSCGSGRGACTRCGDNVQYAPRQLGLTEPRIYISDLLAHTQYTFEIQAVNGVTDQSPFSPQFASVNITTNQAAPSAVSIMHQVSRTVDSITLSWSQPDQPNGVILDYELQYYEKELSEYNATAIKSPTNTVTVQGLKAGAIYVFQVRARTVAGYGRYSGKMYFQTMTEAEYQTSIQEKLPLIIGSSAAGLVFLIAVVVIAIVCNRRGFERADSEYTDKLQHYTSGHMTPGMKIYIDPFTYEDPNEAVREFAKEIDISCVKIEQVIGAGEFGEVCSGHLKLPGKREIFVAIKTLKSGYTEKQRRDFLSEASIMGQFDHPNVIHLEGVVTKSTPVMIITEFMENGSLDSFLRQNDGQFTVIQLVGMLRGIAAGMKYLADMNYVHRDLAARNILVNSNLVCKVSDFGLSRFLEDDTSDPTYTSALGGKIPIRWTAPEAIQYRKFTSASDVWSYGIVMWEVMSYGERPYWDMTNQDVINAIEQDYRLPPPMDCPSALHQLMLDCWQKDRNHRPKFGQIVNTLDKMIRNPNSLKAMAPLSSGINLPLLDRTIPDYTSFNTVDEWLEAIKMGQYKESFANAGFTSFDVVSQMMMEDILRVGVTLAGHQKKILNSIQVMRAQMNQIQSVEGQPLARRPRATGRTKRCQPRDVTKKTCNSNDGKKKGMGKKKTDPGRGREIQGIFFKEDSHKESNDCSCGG
The following applies: at 0.1 µM.

The term inhibition denotes the change of the read-out against control, counted positive when it falls.

Epidermal growth factor receptor (Homo sapiens), sequence (P00533 whole entry): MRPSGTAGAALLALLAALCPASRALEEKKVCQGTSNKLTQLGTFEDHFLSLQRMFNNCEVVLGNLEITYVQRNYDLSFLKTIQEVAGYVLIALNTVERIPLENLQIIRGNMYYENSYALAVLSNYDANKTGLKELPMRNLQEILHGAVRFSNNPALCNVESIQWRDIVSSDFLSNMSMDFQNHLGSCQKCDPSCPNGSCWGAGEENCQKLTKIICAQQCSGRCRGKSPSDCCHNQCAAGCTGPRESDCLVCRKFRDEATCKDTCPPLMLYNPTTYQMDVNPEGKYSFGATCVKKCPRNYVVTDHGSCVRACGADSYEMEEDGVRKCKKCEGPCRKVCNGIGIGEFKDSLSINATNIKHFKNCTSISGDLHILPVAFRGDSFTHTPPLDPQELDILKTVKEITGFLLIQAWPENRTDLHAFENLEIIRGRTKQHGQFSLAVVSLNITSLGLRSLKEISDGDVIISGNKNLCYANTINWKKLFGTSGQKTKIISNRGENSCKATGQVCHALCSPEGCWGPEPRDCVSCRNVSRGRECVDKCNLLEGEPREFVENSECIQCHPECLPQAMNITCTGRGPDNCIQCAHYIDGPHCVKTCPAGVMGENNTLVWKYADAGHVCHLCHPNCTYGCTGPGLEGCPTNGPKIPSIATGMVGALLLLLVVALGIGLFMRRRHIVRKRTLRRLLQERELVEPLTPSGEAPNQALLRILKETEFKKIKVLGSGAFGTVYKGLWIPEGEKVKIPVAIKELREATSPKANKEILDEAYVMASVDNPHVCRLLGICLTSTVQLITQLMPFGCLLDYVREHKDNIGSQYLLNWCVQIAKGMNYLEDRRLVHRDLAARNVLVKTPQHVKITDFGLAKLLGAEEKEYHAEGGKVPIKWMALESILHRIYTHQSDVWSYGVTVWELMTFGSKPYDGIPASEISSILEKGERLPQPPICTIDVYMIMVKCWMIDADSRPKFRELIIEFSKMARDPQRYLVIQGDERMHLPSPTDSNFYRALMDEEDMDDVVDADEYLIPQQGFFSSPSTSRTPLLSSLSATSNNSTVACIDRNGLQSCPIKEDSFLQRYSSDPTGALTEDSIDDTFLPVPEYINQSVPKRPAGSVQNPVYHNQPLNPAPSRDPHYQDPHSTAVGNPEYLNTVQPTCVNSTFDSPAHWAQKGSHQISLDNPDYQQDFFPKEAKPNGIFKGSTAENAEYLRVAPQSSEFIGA
Tyrosine-protein kinase CSK (Homo sapiens), sequence (P41240 2-450 limits assumed): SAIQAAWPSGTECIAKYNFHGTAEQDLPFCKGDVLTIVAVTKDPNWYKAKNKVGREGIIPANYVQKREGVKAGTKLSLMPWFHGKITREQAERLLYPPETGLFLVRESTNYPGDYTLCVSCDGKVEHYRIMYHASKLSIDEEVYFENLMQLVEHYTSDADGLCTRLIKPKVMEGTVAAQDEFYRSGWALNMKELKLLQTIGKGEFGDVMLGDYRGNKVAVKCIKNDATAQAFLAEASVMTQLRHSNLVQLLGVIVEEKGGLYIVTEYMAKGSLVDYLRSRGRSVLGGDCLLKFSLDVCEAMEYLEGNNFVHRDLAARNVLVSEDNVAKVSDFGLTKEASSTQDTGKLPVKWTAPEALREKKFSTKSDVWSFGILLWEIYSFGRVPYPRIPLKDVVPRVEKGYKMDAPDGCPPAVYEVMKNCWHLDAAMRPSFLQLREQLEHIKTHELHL

As for `COc1ccc(-c2nn3ncccc3c2-c2ccnc(Nc3ccc(Cl)c(C(F)(F)F)c3)n2)cc1`, the inhibition worked out at 5.3% in [1]; 0.69% in assay [2]; 3.24% in assay [3]; 0.68% in assay [4]; 3.67% in assay [5]; 1.63% in assay [6]. Besides, the inhibition in assay [7] came to 14.3%; in assay [8], 2%; in assay [9], 5.96%; in [10], 0.44%; in assay [11], 3.31%; in assay [12], 0.9%. In addition, the inhibition in assay [13] is 4.78%; in assay [14] it was 0.97%; in [15] it was 0.97%; in assay [16] it was 3.2%; in assay [17] it was 3.4%; in [18], 6.57%. Also, the results for the inhibition in assay [19] and in [20] were 10.2% and 3.9%, respectively.
Regarding `Cc1nnc(-c2ccc(C)c(-c3ccc(C(=O)Nc4cccc(C#N)c4)cc3)c2)o1`, the inhibition amounted to 6.38% in assay [1]; 1.45% in assay [2]; 1.83% in assay [3]; 6.74% in [4]; 8.18% in assay [5]; 0.95% in assay [6]. Moreover, the inhibition worked out at 3.01% in [7]; 1.88% in assay [8]; 2.37% in assay [9]; 1.41% in assay [10]; 2.44% in [11]; 0.19% in assay [12]. Besides, the inhibition is 2.34% in assay [13]; -0.29% in assay [14]; -0.3% in assay [15]; 4.6% in assay [16]; 2.95% in assay [17]; 6.99% in assay [18]. Besides, the inhibition in assay [19] came out at 4.3%; in assay [20] it was 5.86%.
Regarding `Nc1nc(-c2ccccn2)c(-c2ccc3ncccc3n2)s1`, the inhibition was 4.7% in assay [1]; 3.14% in [2]; -1.29% in [3]; 1.32% in assay [4]; 1.23% in assay [5]; 3.43% in assay [6]. Moreover, the inhibition was 2.31% in [7]; 1.79% in assay [8]; 4.31% in assay [9]; 1.91% in [10]; 1.67% in assay [11]; 2.24% in [12]. Also, the inhibition was found to be 1.13% in [13]; 0.85% in assay [14]; 0.89% in assay [15]; 2.58% in assay [16]; 3.28% in assay [17]; 7.9% in [18]. The inhibition in assay [19] was found to be 8.8%; in assay [20], 5.32%.
On to `CCn1c(-c2nonc2N)nc2c(C#CC(C)(C)O)nc(OC[C@@H](N)c3ccccc3)cc21`, for which the inhibition in [1] is -2.13%; in assay [2], 4.51%; in [3], 12.2%; in assay [4], 0.44%; in [5], 3.81%; in [6] it was -1.04%. Further, the inhibition in assay [7] is -2.49%; in assay [8], -1.53%; in assay [9], -1.51%; in [10], -1.77%; in [11] it was -1.79%; in [12], -0.23%. Further, the inhibition in assay [13] is 0.54%; in assay [14], -1.19%; in assay [15], 0.2%; in assay [16], -1.62%; in [17], 7.71%; in [18], -5.47%. For the same molecule, the figures for the inhibition in assay [19] and in assay [20] were 6.31% and 5%, respectively.
As to `COc1cc2ncn(-c3cc(OCc4ccccc4Cl)c(C(N)=O)s3)c2cc1OC`, the inhibition in assay [1] stood at 4.61%; in assay [2] it was 0.71%; in [3], 0.75%; in assay [4] it was 2.48%; in [5], 8.81%; in assay [6] it was 1.49%. In addition, the inhibition in [7] was 13.4%; in [8] it was -0.11%; in assay [9], 5.11%; in [10], -1.99%; in [11], 0.02%; in [12], -1.12%. For the same molecule, the inhibition in [13] is 1.19%; in assay [14], -2.86%; in assay [15], -1.31%; in assay [16], -1.62%; in assay [17], 0.98%; in assay [18] it was 0.5%. The inhibition in assay [19] stood at 7.32%; in assay [20], 2%.
